We go through nine compounds from PubChem BioAssay (NCI).

Compounds without any hit were thinned out: in the full panel of roughly 83,000, 20% have a hit.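 Single-dose data. Exposure time 48 hours. Values below 10 considered active.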 A number with no mark means an inactive call. Active and inactive are the calls of the source.

Among the test systems are K-562 leukemia; MALME-3M melanoma; MDA-MB-231 breast; SF-268 CNS; SF-295 CNS; SF-539 CNS; UACC-257 melanoma; M14 melanoma; HCT-15 colon; HT29 colon; SNB-75 CNS; U251 CNS; SK-MEL-5 melanoma; UACC-62 melanoma; LOX IMVI melanoma; SK-MEL-28 melanoma; SNB-19 CNS; PC-3 prostate; SK-MEL-2 melanoma.
What all share (test): NCI-60 one-dose screen, 48 h (100 = growth as untreated, 0 = no growth, -100 = all killed)
Conditions in all cases: 10 µM unless noted

As to `CCOC(=O)c1cc(-c2cccnc2)nc2c(Cl)cc(Cl)cc12`, the growth in the assay on K-562 leukemia was 105%; with MALME-3M melanoma it was 124%; with MDA-MB-231 breast, 103%; in the assay on SF-268 CNS it was 73%; in the assay with SF-295 CNS it was 90.2%; with SF-539 CNS, 79.6%. In addition, the growth was 120% in the assay on UACC-257 melanoma; 117% with M14 melanoma; 96.6% with HCT-15 colon; 88% in the assay on HT29 colon; 104% in the assay with SNB-75 CNS; 70.3% with U251 CNS. In addition, the growth in the assay on SK-MEL-5 melanoma was 101%; in the assay on UACC-62 melanoma it was 95.6%; in the assay on LOX IMVI melanoma, 98.2%; in the assay on SK-MEL-28 melanoma, 129%.

As to `CO[C@H]1/C=C/O[C@@]2(C)Oc3c(C)c(O)c4c(O)c(c(/C=N/N5C(C)CN(Cc6ccccc6)CC5C)c(O)c4c3C2=O)NC(=O)/C(C)=C\C=C\[C@H](C)[C@H](O)[C@@H](C)[C@@H](O)[C@@H](C)[C@H](OC(C)=O)[C@@H]1C` (stereo partly drawn), the growth in the assay on K-562 leukemia is 203%; in the assay on MALME-3M melanoma it was 108%; in the assay on MDA-MB-231 breast it was 102%; in the assay with SF-268 CNS, 92.6%; in the assay with SF-295 CNS, 41.1%; in the assay on SF-539 CNS, 85.8%. Besides, the growth in the assay with UACC-257 melanoma was 117%; in the assay on M14 melanoma it was 89.9%; with HCT-15 colon, 57.5%; in the assay on HT29 colon, 87.6%; in the assay on SNB-75 CNS, 127%; in the assay with SNB-19 CNS it was 97.8%. Moreover, the growth in the assay on U251 CNS was 56.9%; in the assay on PC-3 prostate, -19.5% (active); with SK-MEL-5 melanoma, 67.4%; in the assay with UACC-62 melanoma, 72.8%; with LOX IMVI melanoma, 76%; in the assay on SK-MEL-28 melanoma, 94.2%. The growth in the assay on SK-MEL-2 melanoma was -39.4% (active).

For the compound `COc1ccc2c(c1)C(=O)/C(=C/c1cccc(OCC(=O)c3ccccc3)c1)CC2`, the growth in the assay on K-562 leukemia is 33.4%; with MALME-3M melanoma, 97.6%; in the assay on MDA-MB-231 breast, 83.6%; in the assay with SF-268 CNS it was 91.8%; with SF-295 CNS, 104%; with SF-539 CNS, 93.5%. Also, the growth was 91.7% with UACC-257 melanoma; 92.2% with M14 melanoma; 89.7% in the assay on HCT-15 colon; 80.9% in the assay on HT29 colon; 112% in the assay with SNB-75 CNS; 100% in the assay on SNB-19 CNS. Moreover, the growth is 76.9% in the assay on U251 CNS; 39.3% in the assay with SK-MEL-5 melanoma; 70.2% in the assay on UACC-62 melanoma; 70.3% in the assay on LOX IMVI melanoma; 106% with SK-MEL-28 melanoma; 67.3% in the assay with SK-MEL-2 melanoma.

Consider `CSc1ncc2ncn(C3OC(CO)C(O)C3O)c2n1` (stereo not drawn), for which the growth is 104% in the assay with K-562 leukemia; 126% in the assay with MALME-3M melanoma; 108% with MDA-MB-231 breast; 103% with SF-268 CNS; 107% in the assay with SF-295 CNS; 114% in the assay with SF-539 CNS. In addition, the growth is 126% in the assay on UACC-257 melanoma; 107% in the assay on M14 melanoma; 114% in the assay on HCT-15 colon; 108% with HT29 colon; 96% in the assay with SNB-75 CNS; 103% in the assay on U251 CNS. Further, the growth in the assay on SK-MEL-5 melanoma was 129%; with UACC-62 melanoma, 103%; with LOX IMVI melanoma it was 108%; in the assay with SK-MEL-28 melanoma, 115%.

Regarding `CCCCCCCC1(C)NC(=O)NC1=O` (stereo not drawn), the growth in the assay on K-562 leukemia is 90.6%; with MALME-3M melanoma, 126%; in the assay with MDA-MB-231 breast, 116%; in the assay with SF-268 CNS, 106%; in the assay with SF-295 CNS, 124%; in the assay on SF-539 CNS, 97.6%. For the same compound, the growth in the assay with UACC-257 melanoma is 114%; with M14 melanoma, 106%; with HCT-15 colon it was 113%; in the assay on HT29 colon, 114%; in the assay on SNB-75 CNS, 84.5%; with U251 CNS it was 99.5%. Further, the growth was 106% in the assay with SK-MEL-5 melanoma, 106% in the assay with UACC-62 melanoma and 87.7% in the assay on SK-MEL-28 melanoma.

In the case of `Nc1ccc(C2=NN(c3ccccc3)C(c3ccc(Cl)cc3)C2)cc1` (stereo not drawn), the growth in the assay with K-562 leukemia is 17.5%; with MALME-3M melanoma, 105%; in the assay with MDA-MB-231 breast, 88.5%; in the assay with SF-268 CNS it was 82.5%; in the assay with SF-295 CNS, 86.6%; with SF-539 CNS it was 81.2%. In addition, the growth is 82.1% with UACC-257 melanoma; 72.7% in the assay with M14 melanoma; 48.7% in the assay on HCT-15 colon; 19.5% in the assay on HT29 colon; 72.8% in the assay on SNB-75 CNS; 78.1% in the assay with SNB-19 CNS. The results for the growth in the assay with PC-3 prostate, with UACC-62 melanoma and with SK-MEL-28 melanoma were 80.9%, 89.5% and 105%, respectively.

On to `CN1CCN(CC(=O)Nc2nc3c(s2)Nc2cc(Cl)c(Cl)cc2NC3=O)CC1`, for which the growth in the assay on K-562 leukemia was 81.3%; with MALME-3M melanoma, 107%; in the assay with MDA-MB-231 breast, 123%; in the assay with SF-268 CNS, 111%; in the assay with SF-295 CNS it was 108%; in the assay on SF-539 CNS it was 107%. The growth is 87.9% with UACC-257 melanoma; 105% in the assay on M14 melanoma; 104% with HCT-15 colon; 99.1% in the assay on HT29 colon; 96.3% with SNB-75 CNS; 104% with SNB-19 CNS. In addition, the growth with U251 CNS is 95%; in the assay with PC-3 prostate, 97.7%; in the assay with UACC-62 melanoma, 109%; in the assay with SK-MEL-28 melanoma it was 111%.

With `NS(=O)(=O)c1ccc(NC2=C(Cl)C(=O)c3ccccc3C2=O)cc1`, the growth was 18.6% in the assay with K-562 leukemia; 135% in the assay with MALME-3M melanoma; 79.7% in the assay with MDA-MB-231 breast; 118% in the assay on SF-268 CNS; 111% with SF-295 CNS; 89.6% in the assay on SF-539 CNS. Further, the growth in the assay with UACC-257 melanoma is 92.5%; in the assay with M14 melanoma, 99.9%; in the assay with HCT-15 colon, 46.5%; in the assay with HT29 colon it was 105%; in the assay on SNB-19 CNS, 101%; in the assay with U251 CNS it was 97.5%. Besides, the growth in the assay with PC-3 prostate is 70.1%; with UACC-62 melanoma, 96.2%; with LOX IMVI melanoma it was 53.7%; with SK-MEL-28 melanoma it was 124%; in the assay with SK-MEL-2 melanoma, 102%.

As for `COc1ccc2nc3cc(Cl)ccc3c(Nc3cc(C(C)C)c(O)cc3C)c2c1`, the growth is 19.4% in the assay with K-562 leukemia; 39.3% with MALME-3M melanoma; 37.7% with MDA-MB-231 breast; 64% in the assay on SF-268 CNS; 5.22% (active) in the assay on SF-295 CNS; 59.5% with SF-539 CNS. Also, the growth in the assay on UACC-257 melanoma is 47%; in the assay on M14 melanoma, 56.2%; in the assay on HCT-15 colon, 10.6%; in the assay on HT29 colon, 5.84% (active); with SNB-75 CNS it was 63.7%; in the assay on U251 CNS, 19.5%. Moreover, the growth in the assay with SK-MEL-5 melanoma is -91% (active); in the assay with UACC-62 melanoma, 65.8%; in the assay on LOX IMVI melanoma it was 26.8%; in the assay on SK-MEL-28 melanoma, 71.4%.
